Data taken from publication PMC7862700, “An all-to-all approach to the identification of sequence-specific readers for epigenetic DNA modifications on cytosine”.

Legend:
Test in all cases: DAPPL (digital affinity profiling via proximity ligation, sequencing); 10 mM Tris-HCl pH 7.5, 50 mM NaCl, 1 mM DTT, 4% glycerol, room temperature, 30 min; GST-TFs on glutathione beads, 16-mer random dsDNA library, 0.1% formaldehyde crosslink after washing; high values mean tight binding
[1] = target: T1, FLI1 (Homo sapiens, UniProt Q01543 1-452); settings: protein: recombinant; tags: N-terminal GST; dsDNA, one strand shown
T1 sequence: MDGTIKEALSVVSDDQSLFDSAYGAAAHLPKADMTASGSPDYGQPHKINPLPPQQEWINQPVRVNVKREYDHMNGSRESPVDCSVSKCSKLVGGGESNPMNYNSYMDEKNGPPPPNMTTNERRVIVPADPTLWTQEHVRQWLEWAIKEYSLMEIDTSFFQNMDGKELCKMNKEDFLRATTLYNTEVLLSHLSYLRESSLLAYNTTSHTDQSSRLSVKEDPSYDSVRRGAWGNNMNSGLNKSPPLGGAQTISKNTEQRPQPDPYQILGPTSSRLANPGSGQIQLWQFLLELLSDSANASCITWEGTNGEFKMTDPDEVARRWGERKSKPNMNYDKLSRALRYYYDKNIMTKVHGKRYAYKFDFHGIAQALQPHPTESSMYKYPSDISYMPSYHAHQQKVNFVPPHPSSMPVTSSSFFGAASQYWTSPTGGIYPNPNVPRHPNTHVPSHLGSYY
Method in brief: (§1)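 Beads coated with glutathione captured GST-fused human transcription factors that had been expressed in yeast, and the factors were then given DNA barcodes and pooled with a tag-only sample. The pools were incubated with 200 nmole of a random double-stranded 16-mer DNA library in Tris/NaCl/DTT/glycerol buffer for 30 min at room temperature, washed, crosslinked with 0.1% formaldehyde and proximity-ligated with BsaI/T4 ligase at 37 °C for 1 h. PCR amplification and Illumina NextSeq500 sequencing came last. Binding signal is each hexamer's read frequency for a factor divided by its frequency for the tag-only sample.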

[2] = target: T2, ELK1 (Homo sapiens, UniProt P19419 1-428); settings: protein: recombinant; tags: N-terminal GST; dsDNA, one strand shown
T2 sequence: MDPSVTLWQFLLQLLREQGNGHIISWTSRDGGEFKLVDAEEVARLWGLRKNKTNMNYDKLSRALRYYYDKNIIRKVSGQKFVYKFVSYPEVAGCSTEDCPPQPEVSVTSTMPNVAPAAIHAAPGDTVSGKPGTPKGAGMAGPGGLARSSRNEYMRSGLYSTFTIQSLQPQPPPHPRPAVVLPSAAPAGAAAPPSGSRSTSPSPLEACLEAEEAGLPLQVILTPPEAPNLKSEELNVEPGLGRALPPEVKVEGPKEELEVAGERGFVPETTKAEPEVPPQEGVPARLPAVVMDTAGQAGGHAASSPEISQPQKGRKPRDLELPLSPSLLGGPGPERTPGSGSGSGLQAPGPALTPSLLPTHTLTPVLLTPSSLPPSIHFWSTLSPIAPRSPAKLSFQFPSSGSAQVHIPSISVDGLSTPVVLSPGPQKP
Method in brief: as §1

[3] = target: T3, GABPA (Homo sapiens, UniProt Q06546 1-454); settings: protein: recombinant; tags: N-terminal GST; dsDNA, one strand shown
T3 sequence: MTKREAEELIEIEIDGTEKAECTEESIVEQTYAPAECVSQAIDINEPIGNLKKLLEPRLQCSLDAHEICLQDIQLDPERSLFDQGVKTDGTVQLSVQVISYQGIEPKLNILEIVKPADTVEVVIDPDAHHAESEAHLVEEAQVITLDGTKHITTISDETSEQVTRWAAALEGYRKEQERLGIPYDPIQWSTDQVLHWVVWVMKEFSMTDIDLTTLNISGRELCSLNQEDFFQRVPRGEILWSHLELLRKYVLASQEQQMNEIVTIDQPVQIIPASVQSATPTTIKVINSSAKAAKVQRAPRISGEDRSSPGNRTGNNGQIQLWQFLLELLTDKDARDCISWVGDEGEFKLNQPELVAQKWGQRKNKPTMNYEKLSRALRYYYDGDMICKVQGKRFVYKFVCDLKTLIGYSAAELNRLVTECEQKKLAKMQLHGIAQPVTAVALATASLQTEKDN
Method in brief: as §1

[4] = target: T4, ERG (Homo sapiens, UniProt P11308 1-479); settings: protein: recombinant; tags: N-terminal GST; dsDNA, one strand shown
T4 sequence: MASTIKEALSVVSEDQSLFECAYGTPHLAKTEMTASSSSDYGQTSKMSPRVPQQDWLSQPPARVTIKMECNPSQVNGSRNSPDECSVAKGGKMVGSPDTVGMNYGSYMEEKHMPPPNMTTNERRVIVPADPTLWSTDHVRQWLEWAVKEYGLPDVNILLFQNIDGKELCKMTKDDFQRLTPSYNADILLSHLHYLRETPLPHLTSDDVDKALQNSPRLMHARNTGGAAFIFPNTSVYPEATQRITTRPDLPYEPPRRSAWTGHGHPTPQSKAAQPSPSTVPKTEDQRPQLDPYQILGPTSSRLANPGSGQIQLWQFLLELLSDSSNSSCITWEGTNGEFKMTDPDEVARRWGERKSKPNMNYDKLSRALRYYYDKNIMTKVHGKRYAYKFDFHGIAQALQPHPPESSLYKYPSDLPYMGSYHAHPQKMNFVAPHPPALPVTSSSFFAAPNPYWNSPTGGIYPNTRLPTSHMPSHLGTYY
Method in brief: as §1

[5] = target: ELF1 (Homo sapiens, UniProt P32519 1-619); settings: protein: recombinant; tags: N-terminal GST; dsDNA, one strand shown
Sequence of ELF1 (P32519 whole entry): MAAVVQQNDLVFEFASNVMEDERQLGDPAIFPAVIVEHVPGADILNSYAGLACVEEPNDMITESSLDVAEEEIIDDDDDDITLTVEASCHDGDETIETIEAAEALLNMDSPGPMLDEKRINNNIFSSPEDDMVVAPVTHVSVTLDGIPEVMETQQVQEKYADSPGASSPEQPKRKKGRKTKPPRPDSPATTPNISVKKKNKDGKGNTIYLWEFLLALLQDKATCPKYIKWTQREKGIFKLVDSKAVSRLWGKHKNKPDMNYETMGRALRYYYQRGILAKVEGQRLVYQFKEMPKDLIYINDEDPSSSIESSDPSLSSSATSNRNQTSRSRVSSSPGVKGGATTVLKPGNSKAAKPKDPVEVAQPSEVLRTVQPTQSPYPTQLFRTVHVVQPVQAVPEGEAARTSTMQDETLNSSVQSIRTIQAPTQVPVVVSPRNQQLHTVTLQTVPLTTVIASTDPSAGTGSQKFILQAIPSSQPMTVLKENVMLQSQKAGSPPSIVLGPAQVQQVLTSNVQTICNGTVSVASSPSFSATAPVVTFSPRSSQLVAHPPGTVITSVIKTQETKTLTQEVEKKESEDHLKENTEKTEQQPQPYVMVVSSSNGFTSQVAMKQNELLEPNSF
Method in brief: as §1

[6] = target: T5, EHF (Homo sapiens, UniProt Q9NZC4 1-300); settings: protein: recombinant; tags: N-terminal GST; dsDNA, one strand shown
T5 sequence: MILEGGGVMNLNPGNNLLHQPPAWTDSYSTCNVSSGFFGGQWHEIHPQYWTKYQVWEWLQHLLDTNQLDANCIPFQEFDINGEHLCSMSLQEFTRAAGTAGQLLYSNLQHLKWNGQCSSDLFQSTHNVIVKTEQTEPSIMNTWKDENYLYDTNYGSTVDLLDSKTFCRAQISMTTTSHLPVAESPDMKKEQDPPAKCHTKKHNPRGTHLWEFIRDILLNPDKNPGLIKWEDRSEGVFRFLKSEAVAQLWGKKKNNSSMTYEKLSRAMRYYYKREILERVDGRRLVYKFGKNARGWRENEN
Method in brief: as §1

[7] = target: SPI1 (Homo sapiens, UniProt P17947 1-270); settings: protein: recombinant; tags: N-terminal GST; dsDNA, one strand shown
Method in brief: as §1

[8] = target: SPIB (Homo sapiens, UniProt Q01892 1-262); settings: protein: recombinant; tags: N-terminal GST; dsDNA, one strand shown
Sequence of SPIB (Q01892 whole entry): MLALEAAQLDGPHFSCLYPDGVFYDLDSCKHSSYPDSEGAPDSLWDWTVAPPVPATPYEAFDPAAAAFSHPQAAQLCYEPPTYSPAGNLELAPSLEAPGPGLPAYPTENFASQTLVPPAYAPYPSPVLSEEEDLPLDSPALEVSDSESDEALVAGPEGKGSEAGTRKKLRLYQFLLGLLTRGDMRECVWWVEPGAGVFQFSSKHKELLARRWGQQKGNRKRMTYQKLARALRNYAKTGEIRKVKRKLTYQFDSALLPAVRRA
Method in brief: as §1

[9] = target: T6, ELK3 (Homo sapiens, UniProt P41970 1-407); settings: protein: recombinant; tags: N-terminal GST; dsDNA, one strand shown
T6 sequence: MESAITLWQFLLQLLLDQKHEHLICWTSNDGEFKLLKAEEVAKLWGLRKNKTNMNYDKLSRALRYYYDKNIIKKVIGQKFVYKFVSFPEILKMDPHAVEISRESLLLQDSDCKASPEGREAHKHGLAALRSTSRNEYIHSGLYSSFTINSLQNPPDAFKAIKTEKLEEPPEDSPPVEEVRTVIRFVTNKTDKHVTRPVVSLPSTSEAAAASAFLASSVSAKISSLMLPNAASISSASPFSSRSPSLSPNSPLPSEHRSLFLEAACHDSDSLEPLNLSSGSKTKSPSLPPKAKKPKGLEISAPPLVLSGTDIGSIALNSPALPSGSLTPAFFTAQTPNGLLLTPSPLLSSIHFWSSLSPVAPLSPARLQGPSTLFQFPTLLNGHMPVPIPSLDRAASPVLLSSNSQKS
Method in brief: as §1

[10] = target: T7, FEV (Homo sapiens, UniProt Q99581 1-238); settings: protein: recombinant; tags: N-terminal GST; dsDNA, one strand shown
T7 sequence: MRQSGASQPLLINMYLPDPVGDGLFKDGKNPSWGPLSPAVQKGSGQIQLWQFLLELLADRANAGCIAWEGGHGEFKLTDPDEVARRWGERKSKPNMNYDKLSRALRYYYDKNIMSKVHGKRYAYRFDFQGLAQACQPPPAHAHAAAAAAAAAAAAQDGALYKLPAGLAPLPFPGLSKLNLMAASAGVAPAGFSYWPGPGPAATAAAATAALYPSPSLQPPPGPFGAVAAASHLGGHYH
Method in brief: as §1

[11] = target: ETV5 (Homo sapiens, UniProt P41161 1-510); settings: protein: recombinant; tags: N-terminal GST; dsDNA, one strand shown
Sequence of ETV5 (P41161 whole entry): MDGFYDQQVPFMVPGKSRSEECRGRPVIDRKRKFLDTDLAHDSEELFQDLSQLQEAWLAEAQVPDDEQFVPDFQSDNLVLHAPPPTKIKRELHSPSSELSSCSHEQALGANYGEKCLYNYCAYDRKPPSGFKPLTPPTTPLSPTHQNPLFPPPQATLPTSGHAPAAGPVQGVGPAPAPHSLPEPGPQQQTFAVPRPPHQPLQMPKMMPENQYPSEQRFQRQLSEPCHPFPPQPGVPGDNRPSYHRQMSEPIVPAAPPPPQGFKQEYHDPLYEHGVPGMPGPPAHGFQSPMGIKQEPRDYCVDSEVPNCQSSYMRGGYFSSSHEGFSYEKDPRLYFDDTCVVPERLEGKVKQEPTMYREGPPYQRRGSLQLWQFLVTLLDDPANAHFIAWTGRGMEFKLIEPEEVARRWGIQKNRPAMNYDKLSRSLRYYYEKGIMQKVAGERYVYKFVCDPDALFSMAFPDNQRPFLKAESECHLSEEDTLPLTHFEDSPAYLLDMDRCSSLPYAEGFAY
Method in brief: as §1

[12] = target: HSF1 (Homo sapiens, UniProt Q00613 1-529); settings: protein: recombinant; tags: N-terminal GST; chain copies: 3; dsDNA, one strand shown
Sequence of HSF1 (Q00613 whole entry): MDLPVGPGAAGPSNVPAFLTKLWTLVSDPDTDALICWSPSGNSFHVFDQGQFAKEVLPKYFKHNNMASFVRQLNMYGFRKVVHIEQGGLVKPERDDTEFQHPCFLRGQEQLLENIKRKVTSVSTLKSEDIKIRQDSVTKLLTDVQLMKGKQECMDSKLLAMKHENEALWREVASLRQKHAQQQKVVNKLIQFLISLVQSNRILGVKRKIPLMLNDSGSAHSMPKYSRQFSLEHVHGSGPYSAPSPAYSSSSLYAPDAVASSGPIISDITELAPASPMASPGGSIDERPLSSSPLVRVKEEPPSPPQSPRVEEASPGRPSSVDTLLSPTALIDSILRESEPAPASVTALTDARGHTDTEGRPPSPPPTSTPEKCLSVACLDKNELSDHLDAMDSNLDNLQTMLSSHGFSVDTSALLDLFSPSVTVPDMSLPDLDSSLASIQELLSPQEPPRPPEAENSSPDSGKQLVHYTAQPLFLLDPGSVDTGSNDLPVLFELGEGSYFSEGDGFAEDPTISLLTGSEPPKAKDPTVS
Method in brief: as §1

[13] = target: T8, SPIC (Homo sapiens, UniProt Q8N5J4 1-248); settings: protein: recombinant; tags: N-terminal GST; dsDNA, one strand shown
T8 sequence: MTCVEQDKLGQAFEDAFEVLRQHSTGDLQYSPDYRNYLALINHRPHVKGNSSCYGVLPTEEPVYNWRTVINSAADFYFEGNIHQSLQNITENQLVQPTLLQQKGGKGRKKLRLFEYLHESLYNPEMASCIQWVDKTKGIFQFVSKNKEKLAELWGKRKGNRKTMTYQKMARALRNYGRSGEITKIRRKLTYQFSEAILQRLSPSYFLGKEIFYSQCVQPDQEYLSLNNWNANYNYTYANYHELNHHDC
Method in brief: as §1

[14] = target: ELF4 (Homo sapiens, UniProt Q99607 1-663); settings: protein: recombinant; tags: N-terminal GST; dsDNA, one strand shown
Sequence of ELF4 (Q99607 whole entry): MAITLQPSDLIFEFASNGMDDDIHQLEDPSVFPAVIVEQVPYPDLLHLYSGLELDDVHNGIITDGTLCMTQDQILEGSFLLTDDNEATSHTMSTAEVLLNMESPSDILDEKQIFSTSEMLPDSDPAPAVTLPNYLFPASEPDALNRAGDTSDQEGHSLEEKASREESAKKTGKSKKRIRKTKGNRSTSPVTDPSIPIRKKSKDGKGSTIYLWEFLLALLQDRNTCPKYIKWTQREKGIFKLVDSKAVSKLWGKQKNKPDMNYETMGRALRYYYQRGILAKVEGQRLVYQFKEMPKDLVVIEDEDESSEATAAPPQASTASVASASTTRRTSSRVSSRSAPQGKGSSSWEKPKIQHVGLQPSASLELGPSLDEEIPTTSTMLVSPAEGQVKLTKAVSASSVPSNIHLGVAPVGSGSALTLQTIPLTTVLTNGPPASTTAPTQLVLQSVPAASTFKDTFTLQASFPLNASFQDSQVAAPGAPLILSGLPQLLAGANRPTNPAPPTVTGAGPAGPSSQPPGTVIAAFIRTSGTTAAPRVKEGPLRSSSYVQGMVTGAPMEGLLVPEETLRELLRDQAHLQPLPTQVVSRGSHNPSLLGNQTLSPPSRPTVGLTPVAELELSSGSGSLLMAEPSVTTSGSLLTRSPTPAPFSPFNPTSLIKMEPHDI
Method in brief: as §1

[15] = target: T9, ELK4 (Homo sapiens, UniProt P28324-2 1-405); settings: protein: recombinant; tags: N-terminal GST; dsDNA, one strand shown
T9 sequence: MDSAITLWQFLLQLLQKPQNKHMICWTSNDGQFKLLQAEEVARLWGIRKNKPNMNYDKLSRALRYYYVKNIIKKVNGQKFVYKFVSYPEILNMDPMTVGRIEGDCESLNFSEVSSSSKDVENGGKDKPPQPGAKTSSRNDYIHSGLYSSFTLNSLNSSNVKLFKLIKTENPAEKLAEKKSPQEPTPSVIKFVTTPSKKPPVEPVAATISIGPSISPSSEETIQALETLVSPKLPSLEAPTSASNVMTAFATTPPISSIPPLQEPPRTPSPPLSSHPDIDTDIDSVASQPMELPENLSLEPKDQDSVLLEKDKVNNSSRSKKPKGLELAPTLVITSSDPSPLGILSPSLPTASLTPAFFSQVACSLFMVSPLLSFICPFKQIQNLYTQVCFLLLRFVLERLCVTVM
Method in brief: as §1

[16] = target: T10, ETV2 (Homo sapiens, UniProt O00321 1-342); settings: protein: recombinant; tags: N-terminal GST; dsDNA, one strand shown
T10 sequence: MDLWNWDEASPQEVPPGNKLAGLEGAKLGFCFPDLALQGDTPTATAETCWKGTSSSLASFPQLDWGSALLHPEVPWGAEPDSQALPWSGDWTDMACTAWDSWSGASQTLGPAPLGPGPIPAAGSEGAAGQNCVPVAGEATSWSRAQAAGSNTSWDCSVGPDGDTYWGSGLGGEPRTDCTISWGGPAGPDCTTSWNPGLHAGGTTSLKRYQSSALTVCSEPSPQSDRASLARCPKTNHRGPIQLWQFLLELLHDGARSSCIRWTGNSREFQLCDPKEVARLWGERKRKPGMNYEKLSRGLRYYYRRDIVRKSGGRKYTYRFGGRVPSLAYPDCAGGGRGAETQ
Method in brief: as §1

[17] = target: T11, ELF3 (Homo sapiens, UniProt P78545 1-371); settings: protein: recombinant; tags: N-terminal GST; dsDNA, one strand shown
T11 sequence: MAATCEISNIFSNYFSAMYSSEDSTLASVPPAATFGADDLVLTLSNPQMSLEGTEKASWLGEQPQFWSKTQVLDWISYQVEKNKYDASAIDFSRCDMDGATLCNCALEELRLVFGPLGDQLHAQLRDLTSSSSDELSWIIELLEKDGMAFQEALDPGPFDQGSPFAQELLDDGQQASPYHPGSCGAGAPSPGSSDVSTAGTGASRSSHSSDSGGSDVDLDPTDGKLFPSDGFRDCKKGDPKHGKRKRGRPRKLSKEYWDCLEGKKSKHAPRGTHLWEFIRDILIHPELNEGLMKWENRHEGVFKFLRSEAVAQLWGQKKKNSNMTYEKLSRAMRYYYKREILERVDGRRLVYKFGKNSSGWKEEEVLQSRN
Method in brief: as §1

[18] = target: CRX (Homo sapiens, UniProt O43186 1-299); settings: protein: recombinant; tags: N-terminal GST; dsDNA, one strand shown
Sequence of CRX (O43186 whole entry): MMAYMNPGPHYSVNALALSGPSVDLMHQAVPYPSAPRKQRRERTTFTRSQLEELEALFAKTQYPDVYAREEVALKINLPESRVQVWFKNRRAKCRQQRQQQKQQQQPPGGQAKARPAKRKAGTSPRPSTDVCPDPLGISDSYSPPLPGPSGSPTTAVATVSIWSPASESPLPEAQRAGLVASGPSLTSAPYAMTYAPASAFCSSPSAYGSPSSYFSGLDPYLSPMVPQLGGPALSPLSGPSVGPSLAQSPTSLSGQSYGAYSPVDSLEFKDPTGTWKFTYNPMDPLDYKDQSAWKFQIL
Method in brief: as §1

[19] = target: ETV1 (Homo sapiens, UniProt P50549 1-477); settings: protein: recombinant; tags: N-terminal GST; dsDNA, one strand shown
Sequence of ETV1 (P50549 whole entry): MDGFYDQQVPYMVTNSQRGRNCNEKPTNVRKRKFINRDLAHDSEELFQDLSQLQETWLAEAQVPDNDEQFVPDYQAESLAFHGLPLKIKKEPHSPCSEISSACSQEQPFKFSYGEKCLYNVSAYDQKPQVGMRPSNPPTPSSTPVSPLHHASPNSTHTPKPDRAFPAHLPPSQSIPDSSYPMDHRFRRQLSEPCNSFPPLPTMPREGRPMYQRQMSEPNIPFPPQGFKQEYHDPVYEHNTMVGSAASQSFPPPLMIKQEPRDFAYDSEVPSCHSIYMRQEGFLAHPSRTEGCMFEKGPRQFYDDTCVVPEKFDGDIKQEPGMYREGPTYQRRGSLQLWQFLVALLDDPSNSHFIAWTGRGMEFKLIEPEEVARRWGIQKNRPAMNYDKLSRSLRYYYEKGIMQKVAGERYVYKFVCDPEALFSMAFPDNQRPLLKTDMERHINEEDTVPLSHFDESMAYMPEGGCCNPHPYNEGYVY
Method in brief: as §1

Sequence: GTTAAC
- binding signal [1]: 1.04 fold enrichment (6-mer frequency, TF over GST control)
- binding signal [2]: 1.22 fold enrichment (6-mer frequency, TF over GST control)
- binding signal [3]: 1.13 fold enrichment (6-mer frequency, TF over GST control)
- binding signal [4]: 1.15 fold enrichment (6-mer frequency, TF over GST control)
- binding signal [5]: 1.14 fold enrichment (6-mer frequency, TF over GST control)
- binding signal [6]: 1.11 fold enrichment (6-mer frequency, TF over GST control)
- binding signal [7]: 1.15 fold enrichment (6-mer frequency, TF over GST control)
- binding signal [8]: 1.12 fold enrichment (6-mer frequency, TF over GST control)
- binding signal [9]: 1.23 fold enrichment (6-mer frequency, TF over GST control)
- binding signal [10]: 1.18 fold enrichment (6-mer frequency, TF over GST control)
- binding signal [11]: 1.19 fold enrichment (6-mer frequency, TF over GST control)
- binding signal [12]: 1.02 fold enrichment (6-mer frequency, TF over GST control)
- binding signal [13]: 1.11 fold enrichment (6-mer frequency, TF over GST control)
- binding signal [14]: 1.19 fold enrichment (6-mer frequency, TF over GST control)
- binding signal [15]: 1.25 fold enrichment (6-mer frequency, TF over GST control)
- binding signal [16]: 1.2 fold enrichment (6-mer frequency, TF over GST control)
- binding signal [17]: 1.21 fold enrichment (6-mer frequency, TF over GST control)
- binding signal [18]: 1.15 fold enrichment (6-mer frequency, TF over GST control)
- binding signal [19]: 1.2 fold enrichment (6-mer frequency, TF over GST control)
